The source of these data is PubChem BioAssay (NCATS).

Inconclusive results are not listed. Activity calls are given as the source filed them. Unless noted, calls come from the whole dose curve; as a rule, active = well fitted curve in the direction sought with a large enough effect; inconclusive = small, poorly fitted or top-dose-only effect, or another doubt; inactive = no such curve, though single readings can be large; an effect the other way counts as inactive or inconclusive.

Test [1] addresses Lysosomal acid glucosylceramidase (Homo sapiens) (UniProt P04062). The experiment in a line: Glucocerebrosidase-p2 (AID 348; in the data active = potency below about 10 µM; note: potency is the fitted concentration of half-maximal effect). The settings on record: purified GBA, blue fluorogenic substrate, 40 min. The method in brief:
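Normal human glucocerebrosidase (0.2 nM) with blue fluorogenic substrate (80 uM final) in citrate/phosphate pH 5.9 with 10mM sodium taurocholate, 0.01% tween-20; 40 min RT, NaOH/glycine stop; fluorescence Ex 365/Em 440; AC50 from a titration from 0.6 nM upwards.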

Test [2] in a line: AP1 Signaling Pathway (AID 357; active = well fitted curve in either direction with a large enough effect, not every such curve was filed as active; note: % is set by controls: 0 for no effect and ±100 for the full control effect). The following applies: ME-180 AP-1-bla reporter, EGF-induced, beta-lactamase ratio, 5 h; at 7.69 µM (top of the series) unless noted. The method in brief: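 ME-180 cells with beta-lactamase reporter under AP-1 response element, stimulated with EC50 EGF; compounds tested in titration series, 5 h at 37 °C. CCF4 substrate added 2.5 h at room temperature; 460/530 nm emission ratio gave %activity and AC50.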

The target in test [3] is Cytochrome P450 1A2 (Homo sapiens) (UniProt P05177). The experiment in a line: p450-cyp1a2 (AID 410; calls by dose curve; note: potency is the fitted concentration of half-maximal effect). The method, boiled down:
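O-Demethylation of luciferin 6' methyl ether by human CYP1A2 is monitored as luciferase luminescence. Substrate sits at Km (100uM); enzyme is 20nM. Values are scaled to 57 uM furafylline as maximal inhibition.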

Test [4] in a line: NFAT Signaling Pathway (AID 444; active = well fitted curve in either direction with a large enough effect, not every such curve was filed as active;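 note: carbachol stimulus at about its EC50 of 1 µM final; % is set by controls: 0 for no effect and ±100 for the full control effect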). The following applies: Jurkat NFAT-bla M1, carbachol, beta-lactamase ratio, 5 h; at 7.69 µM (top of the series) unless noted. The method in brief:
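Jurkat cells carrying an NFAT-driven β-lactamase reporter and co-transfected muscarinic M1 receptor were treated with compound plus carbachol (1 uM final, an EC50 level) for 5 h at 37 °C. CCF4 loading followed for 1 h at RT; 460/530 nm ratio gave %activity.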

A short description of test [5]: Stat Signaling Pathway (AID 446; active = well fitted curve in either direction with a large enough effect, not every such curve was filed as active;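 note: ME-180 cervical cancer cells given 40 pM IL-6 alongside compound; SIE-controlled beta-lactamase reporter measured as 460/530 nm FRET emission ratio; % is set by controls: 0 for no effect and ±100 for the full control effect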). The following applies: ME-180 (cervical carcinoma) SIE beta-lactamase reporter, IL-6 stimulated, 5 h; at 7.69 µM (top of the series) unless noted. The method in brief: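 Emission at 460 and 530 nm (excitation 405 nm) reports SIE-controlled beta-lactamase in ME-180 cells. Cells received compound with 40 pM IL-6 for 5 hrs at 37 C; data scaled between 300 pM IL-6 and 125 nM JAK-inhibitor controls.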

Test [6] concerns the target Glucocorticoid receptor (Homo sapiens) (UniProt P04150). The experiment in a line: GR-GFP Redistribution (AID 450;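 active = compounds whose dose series gives a full or clear partial fitted curve of increased nuclear translocation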; note: potency is the fitted concentration of half-maximal effect). The following applies: U2OS GR-GFP nuclear translocation, laser cytometry, 2 h.
For test [7] the target is unchanged. Kind of test: GR-EFC Redistribution (AID 451; calls by dose curve; note: potency is the fitted concentration of half-maximal effect). The following applies: CHO-K1 GR-EFC translocation, beta-gal luminescence, 2 h. The method in brief: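 CHO-K1 cells stably expressing nuclear-localized β-gal enzyme acceptor and GR fused C-terminally to the enzyme donor fragment; ligand-driven nuclear translocation restores β-gal by complementation. Compounds titrated up to 46 uM final, 2 h at 37 °C; luminescence read.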

For test [8], the target named is Mitogen-activated protein kinase 10 (Mus musculus) (UniProt Q61831). Kind of test: JNK3 AlphaScreen Assay (AID 530; active = well fitted curve in either direction with a large enough effect, not every such curve was filed as active;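 note: kinase came from lysate of stimulated human HepG2 cells; signal reports phosphorylation of biotinylated GST-cJun 1-79 at Ser73 with 10 µM ATP; % is set by controls: 0 for no effect and ±100 for the full control effect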). The method in brief:
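Phosphorylation of biotinylated GST-cJun(1-79) at Ser73 is measured by AlphaScreen proximity luminescence. Enzyme is JNK3 in HepG2 lysates activated with interleukin-1beta and tumor necrosis factor alpha; ATP is 10 uM final.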

The target in test [9] is Cytochrome P450 2C9 (Homo sapiens) (UniProt P11712). The experiment in a line: qHTS Assay for Inhibitors and Substrates of Cytochrome P450 2C9 (AID 883). Note: potency is the fitted concentration of half-maximal effect; nearly all actives have a fitted effect of over 60% in size. The method, boiled down:
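CYP2C9 deoxyluciferin hydroxylation, 37C, 60 min with NADPH regeneration; 10nM enzyme, 100uM Luciferin-H (KM). Glo detection reagent stopped reaction; luminescence normalized to sulphaphenazole (57uM) full inhibition.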
On the technique in general: In qHTS, concentration-response curves come from the screen itself.

Test [10] concerns the target Cytochrome P450 3A4 (Homo sapiens) (UniProt P08684). Kind of test: qHTS Assay for Activators of Cytochrome P450 3A4 (AID 885). Note: nearly all actives have a fitted effect of over 65% in size. The method in brief: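 Activators are scored by enhanced luminescence from CYP3A4 conversion of luciferin-PPXE (25uM, equal to KM) to luciferin, after 60 min at RT with an NADPH-regenerating system.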
Test [11] can be described thus: qHTS Assay for Lipid Storage Modulators (AID 1519; calls by dose curve). The settings on record: Drosophila S3 cells, BODIPY lipid droplet/cell ratio, laser cytometry, cells loaded with oleic acid; for activity change, negative = inhibition: at 57.5 µM (top of the series). The method, boiled down: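 Cells seeded at 5,000 per well were treated with compounds over a concentration series and loaded with oleic acid (400 uM, as added). Lipid droplet fluorescence (488 nm excitation, 500-530 nm channel) was read by laser-scanning cytometry and normalized to 20 uM Triacsin C.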

A short description of test [12]: Primary qHTS for small molecule stabilizers of the endoplasmic reticulum resident proteome: Secreted ER Calcium Modulated Protein (SERCaMP) assay (AID 1508630). Note: % is set by controls: 0 for no effect and ±100 for the full control effect. The method in brief:
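The SH-SY5Y reporter protocol was run at 3 concentrations up to 38.3 uM (primary) or 11 concentrations (follow-up): 16 h compound, 100 nM thapsigargin for 4 h, then extracellular luciferase luminescence.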

In test [13] the target is Rap guanine nucleotide exchange factor 3 (Homo sapiens) (UniProt O95398). Kind of test: Confirmatory qHTS for antagonist of cAMP-regulated guanine nucleotide exchange factor 3 (EPAC1) (AID 1645880).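 Note: plate controls were DMSO only for no effect and full effect of the ATA control for full effect; nearly all actives have a fitted effect of over 55% in size.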 The method, boiled down:
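Released BODIPY-GDP fluoresces less than Rap1-bound BODIPY-GDP; the signal is followed at 480/540 nm at 5-min intervals over 30 min, after 5 min at room temperature. Reactions contain 100 nM EPAC1, 250 nM RAP1B-BODIPY-GDP and 50 uM GDP; results are normalized to ATA and DMSO.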

The target is the same in test [14]. Kind of test: Confirmatory qHTS for agonist of cAMP-regulated guanine nucleotide exchange factor 3 (EPAC1) (AID 1645881).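 Note: EPAC1 catalysed release of BODIPY-GDP from Rap1B seen as fluorescence loss; 100% = effect of cAMP agonist control; nearly all actives have a fitted effect of over 75% in size.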
Test [15] deals with Rap guanine nucleotide exchange factor 4 (Homo sapiens) (UniProt Q8WZA2). The experiment in a line: Confirmatory qHTS for agonist of cAMP-regulated guanine nucleotide exchange factor 4 (EPAC2) (AID 1645884).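 Note: nucleotide exchange releases bodipy-GDP from Rap1 and this lowers its fluorescence; % is set by controls: 0 for no effect and ±100 for the full control effect; nearly all actives have a fitted effect of over 65% in size.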
Chain of Rap guanine nucleotide exchange factor 4 (Homo sapiens) (Q8WZA2 whole entry, looked up): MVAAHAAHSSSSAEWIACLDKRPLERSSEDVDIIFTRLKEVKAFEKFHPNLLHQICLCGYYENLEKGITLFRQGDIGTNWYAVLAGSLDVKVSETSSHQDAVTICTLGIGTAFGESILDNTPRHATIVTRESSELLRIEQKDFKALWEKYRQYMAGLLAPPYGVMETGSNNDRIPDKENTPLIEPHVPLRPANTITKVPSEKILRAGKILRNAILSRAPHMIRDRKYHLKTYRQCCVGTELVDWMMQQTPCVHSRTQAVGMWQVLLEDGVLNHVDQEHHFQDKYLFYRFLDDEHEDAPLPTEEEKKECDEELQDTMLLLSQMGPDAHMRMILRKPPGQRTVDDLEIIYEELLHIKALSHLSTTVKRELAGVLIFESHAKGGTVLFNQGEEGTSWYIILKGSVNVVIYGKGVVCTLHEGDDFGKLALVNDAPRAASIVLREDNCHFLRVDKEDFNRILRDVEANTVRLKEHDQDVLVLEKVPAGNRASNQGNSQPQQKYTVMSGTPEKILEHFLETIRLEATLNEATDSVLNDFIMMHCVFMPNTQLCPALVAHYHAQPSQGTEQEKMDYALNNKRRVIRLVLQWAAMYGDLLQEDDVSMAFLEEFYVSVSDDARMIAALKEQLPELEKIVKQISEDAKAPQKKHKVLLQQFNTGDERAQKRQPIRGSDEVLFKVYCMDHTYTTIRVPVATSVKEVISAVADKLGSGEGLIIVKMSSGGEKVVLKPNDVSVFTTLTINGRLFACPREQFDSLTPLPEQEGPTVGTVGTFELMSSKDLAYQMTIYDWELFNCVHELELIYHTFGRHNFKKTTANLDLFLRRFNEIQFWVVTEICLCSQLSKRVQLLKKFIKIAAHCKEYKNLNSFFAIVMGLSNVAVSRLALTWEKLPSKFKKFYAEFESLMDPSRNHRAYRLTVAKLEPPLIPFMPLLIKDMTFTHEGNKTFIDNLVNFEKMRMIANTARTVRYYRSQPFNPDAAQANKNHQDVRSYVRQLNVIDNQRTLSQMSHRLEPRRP
In test [16] the target is Dual specificity protein kinase CLK4 (Homo sapiens) (UniProt Q9HAZ1). The experiment in a line: qHTS Assay for Inhibitors of CDC-like Kinase 4 (Kinase-Glo Assay) (AID 1770). Note: % is set by controls: 0 for no effect and ±100 for the full control effect; nearly all actives have a fitted effect of over 65% in size. The method in brief:
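Readout: Kinase-Glo luminescence from ATP left after a 4.5 h room-temperature reaction of 25 nM Clk4 with 100 uM RS peptide and 1 uM ATP (final). Buffer: 25 mM Tris pH 7.5, 10 mM MgCl2.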

Test [17] has the same target. Kind of test: qHTS Assay for Inhibitors of CDC-like Kinase 4 (ADP-Glo Assay) (AID 1771). Note: % is set by controls: 0 for no effect and ±100 for the full control effect; nearly all actives have a fitted effect of over 70% in size. The method, boiled down:
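Compounds are pin-transferred onto substrate mix (100 uM RS peptide, 1 uM ATP), then 25 nM Clk4 is added. After 1 hr at room temperature, ADP-Glo reagent runs 45 min, detection reagent 30 min, then luminescence is read.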

The target is the same in test [18]. Kind of test: qHTS Assay for Inhibitors of CDC-like Kinase 4 (ADP-FP Assay) (AID 1795).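 Note: recombinant human CLK4 phosphorylating RS repeat peptide at 1 µM ATP; % is set by controls: 0 for no effect and ±100 for the full control effect; nearly all actives have a fitted effect of over 60% in size.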 The method, boiled down:
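FP readout: Orange Transcreener ADP2 tracer (4 nM) plus ADP antibody, read after 30 min at room temperature. Kinase step: 6.25 nM Clk4, 100 uM RS peptide, 1 uM ATP, pH 7.5, 1 h.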

Test [19] deals with Ubiquitin carboxyl-terminal hydrolase 1 (Homo sapiens) (UniProt O94782). The experiment in a line: Inhibitors of USP1/UAF1: Pilot qHTS (AID 504865).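 Note: rhodamine fluorescence freed from ubiquitin-rhodamine substrate followed over time; top concentration of the series differs between compounds; % is set by controls: 0 for no effect and ±100 for the full control effect; nearly all actives have a fitted effect of over 35% in size.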 The method, boiled down: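 1nM USP1/UAF1 + cpd, 15 min RT; start w/ Ub-Rho 150nM final; kinetic FL 480/540 nm, 6 reads q60 s. Buffer 50mM HEPES pH 7.8, 0.5mM EDTA, 1mM TCEP, 0.01% Tween-20, 0.1 mg/ml BSA.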
Chain of Ubiquitin carboxyl-terminal hydrolase 1 (Homo sapiens) (O94782 whole entry, looked up): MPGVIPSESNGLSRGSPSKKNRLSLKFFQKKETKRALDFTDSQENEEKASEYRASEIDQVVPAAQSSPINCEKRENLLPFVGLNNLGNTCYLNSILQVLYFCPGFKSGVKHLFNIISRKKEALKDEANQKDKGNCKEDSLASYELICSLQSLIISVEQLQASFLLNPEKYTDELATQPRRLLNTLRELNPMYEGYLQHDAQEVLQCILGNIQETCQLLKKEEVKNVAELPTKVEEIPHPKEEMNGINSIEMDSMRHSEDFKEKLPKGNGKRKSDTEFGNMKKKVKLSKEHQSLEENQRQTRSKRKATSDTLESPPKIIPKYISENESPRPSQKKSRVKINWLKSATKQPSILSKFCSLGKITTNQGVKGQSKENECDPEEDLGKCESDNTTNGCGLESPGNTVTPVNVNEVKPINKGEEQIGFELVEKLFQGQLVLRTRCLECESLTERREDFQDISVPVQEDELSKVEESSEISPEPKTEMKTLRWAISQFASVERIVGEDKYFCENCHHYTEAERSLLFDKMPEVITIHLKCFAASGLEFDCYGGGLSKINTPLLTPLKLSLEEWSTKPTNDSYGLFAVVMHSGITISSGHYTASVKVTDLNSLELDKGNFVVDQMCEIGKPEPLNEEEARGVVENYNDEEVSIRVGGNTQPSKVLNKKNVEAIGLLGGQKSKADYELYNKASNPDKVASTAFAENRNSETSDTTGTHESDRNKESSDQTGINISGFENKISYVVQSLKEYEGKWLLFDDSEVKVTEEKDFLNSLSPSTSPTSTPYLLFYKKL
The target in test [20] is Rap guanine nucleotide exchange factor 4 (Homo sapiens) (UniProt Q8WZA2). Kind of test: Confirmatory qHTS for antagonist of cAMP-regulated guanine nucleotide exchange factor 4 (EPAC2) (AID 1645885). Note: nearly all actives have a fitted effect of over 25% in size. Note: potency is the fitted concentration of half-maximal effect.
For test [21], the target named is 3',5'-cyclic-AMP phosphodiesterase 4B (Homo sapiens) (UniProt Q07343). The experiment in a line: qHTS Assay for Inhibitors of PDE-IV (AID 607; active = well fitted activation curve with a large enough effect in the main read-out, with a control signal flat, not every such curve was filed as active; note: % of control where 0% means no effect). The method in brief:
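The readout is membrane depolarisation from a cAMP-sensing CNG channel, detected with a potential dye at ex 535/em 590. Cells were HEK293-derived (endogenous PDE-IV) at 1000 cells/well, titrated up to 22.9 uM final.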

Setting [22] is: measured here: cell count channel max response.
Setting [23] is: measured here: lipid channel max response.

Chain of Cytochrome P450 1A2 (Homo sapiens) (P05177 whole entry, looked up): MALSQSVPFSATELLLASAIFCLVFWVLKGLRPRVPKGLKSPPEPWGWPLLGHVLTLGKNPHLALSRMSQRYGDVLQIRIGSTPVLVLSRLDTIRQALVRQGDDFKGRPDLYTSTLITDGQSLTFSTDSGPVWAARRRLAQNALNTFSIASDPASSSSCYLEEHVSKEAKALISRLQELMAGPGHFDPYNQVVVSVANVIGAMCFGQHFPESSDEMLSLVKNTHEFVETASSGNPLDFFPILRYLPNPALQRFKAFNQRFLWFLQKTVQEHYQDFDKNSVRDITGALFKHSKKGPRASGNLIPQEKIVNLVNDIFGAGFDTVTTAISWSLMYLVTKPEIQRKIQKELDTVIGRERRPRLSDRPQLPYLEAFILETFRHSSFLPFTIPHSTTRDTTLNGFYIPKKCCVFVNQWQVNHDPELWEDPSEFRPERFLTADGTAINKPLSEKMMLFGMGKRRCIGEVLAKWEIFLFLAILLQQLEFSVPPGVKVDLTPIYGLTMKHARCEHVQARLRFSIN
Chain of Rap guanine nucleotide exchange factor 3 (Homo sapiens) (O95398 whole entry, looked up): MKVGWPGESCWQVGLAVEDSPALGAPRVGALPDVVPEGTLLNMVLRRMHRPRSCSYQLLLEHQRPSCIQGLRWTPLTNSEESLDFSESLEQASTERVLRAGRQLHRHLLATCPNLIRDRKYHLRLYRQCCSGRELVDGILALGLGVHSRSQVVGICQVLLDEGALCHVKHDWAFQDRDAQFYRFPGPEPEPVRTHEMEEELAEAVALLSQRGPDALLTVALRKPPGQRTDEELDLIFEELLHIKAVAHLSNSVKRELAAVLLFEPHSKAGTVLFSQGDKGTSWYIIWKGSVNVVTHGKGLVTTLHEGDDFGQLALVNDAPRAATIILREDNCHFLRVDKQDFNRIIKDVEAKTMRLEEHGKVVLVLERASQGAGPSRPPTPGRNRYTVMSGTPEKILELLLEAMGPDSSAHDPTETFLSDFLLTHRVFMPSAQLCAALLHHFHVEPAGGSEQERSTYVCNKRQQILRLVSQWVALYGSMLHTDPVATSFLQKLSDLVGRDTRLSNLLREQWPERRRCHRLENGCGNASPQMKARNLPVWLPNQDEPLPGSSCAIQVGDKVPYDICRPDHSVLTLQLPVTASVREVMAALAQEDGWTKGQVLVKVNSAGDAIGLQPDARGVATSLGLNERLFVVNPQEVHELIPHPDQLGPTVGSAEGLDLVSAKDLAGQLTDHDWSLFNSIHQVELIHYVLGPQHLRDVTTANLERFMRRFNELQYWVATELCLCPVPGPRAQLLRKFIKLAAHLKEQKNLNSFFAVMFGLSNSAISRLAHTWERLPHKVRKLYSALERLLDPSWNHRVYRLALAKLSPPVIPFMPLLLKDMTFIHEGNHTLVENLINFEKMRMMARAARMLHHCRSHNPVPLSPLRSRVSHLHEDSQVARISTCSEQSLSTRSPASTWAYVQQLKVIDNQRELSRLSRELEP
Chain of Dual specificity protein kinase CLK4 (Homo sapiens) (Q9HAZ1 whole entry, looked up): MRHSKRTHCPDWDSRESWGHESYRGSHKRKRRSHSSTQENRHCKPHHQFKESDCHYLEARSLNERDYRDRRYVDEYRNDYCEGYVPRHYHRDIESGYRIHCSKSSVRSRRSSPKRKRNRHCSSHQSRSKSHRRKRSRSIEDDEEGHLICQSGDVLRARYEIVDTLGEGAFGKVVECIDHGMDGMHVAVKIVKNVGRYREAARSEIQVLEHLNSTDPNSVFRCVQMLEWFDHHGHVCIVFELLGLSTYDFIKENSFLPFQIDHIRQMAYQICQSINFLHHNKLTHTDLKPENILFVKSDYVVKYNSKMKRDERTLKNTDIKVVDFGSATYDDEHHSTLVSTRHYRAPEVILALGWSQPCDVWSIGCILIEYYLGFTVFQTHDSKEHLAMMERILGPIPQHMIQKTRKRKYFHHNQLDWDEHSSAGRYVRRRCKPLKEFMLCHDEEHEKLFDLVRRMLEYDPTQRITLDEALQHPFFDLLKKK
Chain of Lysosomal acid glucosylceramidase (Homo sapiens) (P04062 whole entry, looked up): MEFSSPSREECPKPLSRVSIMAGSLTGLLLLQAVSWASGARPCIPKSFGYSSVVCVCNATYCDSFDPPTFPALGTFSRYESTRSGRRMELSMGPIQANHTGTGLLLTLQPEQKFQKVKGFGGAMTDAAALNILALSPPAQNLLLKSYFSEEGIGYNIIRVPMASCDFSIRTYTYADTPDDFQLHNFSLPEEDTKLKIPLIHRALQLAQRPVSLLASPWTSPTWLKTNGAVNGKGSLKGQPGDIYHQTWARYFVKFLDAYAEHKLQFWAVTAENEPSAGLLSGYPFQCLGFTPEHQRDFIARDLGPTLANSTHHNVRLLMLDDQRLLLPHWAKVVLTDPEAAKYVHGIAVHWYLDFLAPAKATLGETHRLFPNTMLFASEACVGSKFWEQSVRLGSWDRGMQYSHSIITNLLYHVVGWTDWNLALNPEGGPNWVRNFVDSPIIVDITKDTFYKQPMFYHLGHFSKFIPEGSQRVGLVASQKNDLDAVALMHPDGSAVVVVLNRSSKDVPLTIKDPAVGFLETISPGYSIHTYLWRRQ
Chain of Glucocorticoid receptor (Homo sapiens) (P04150 whole entry, looked up, the tested form may be a part): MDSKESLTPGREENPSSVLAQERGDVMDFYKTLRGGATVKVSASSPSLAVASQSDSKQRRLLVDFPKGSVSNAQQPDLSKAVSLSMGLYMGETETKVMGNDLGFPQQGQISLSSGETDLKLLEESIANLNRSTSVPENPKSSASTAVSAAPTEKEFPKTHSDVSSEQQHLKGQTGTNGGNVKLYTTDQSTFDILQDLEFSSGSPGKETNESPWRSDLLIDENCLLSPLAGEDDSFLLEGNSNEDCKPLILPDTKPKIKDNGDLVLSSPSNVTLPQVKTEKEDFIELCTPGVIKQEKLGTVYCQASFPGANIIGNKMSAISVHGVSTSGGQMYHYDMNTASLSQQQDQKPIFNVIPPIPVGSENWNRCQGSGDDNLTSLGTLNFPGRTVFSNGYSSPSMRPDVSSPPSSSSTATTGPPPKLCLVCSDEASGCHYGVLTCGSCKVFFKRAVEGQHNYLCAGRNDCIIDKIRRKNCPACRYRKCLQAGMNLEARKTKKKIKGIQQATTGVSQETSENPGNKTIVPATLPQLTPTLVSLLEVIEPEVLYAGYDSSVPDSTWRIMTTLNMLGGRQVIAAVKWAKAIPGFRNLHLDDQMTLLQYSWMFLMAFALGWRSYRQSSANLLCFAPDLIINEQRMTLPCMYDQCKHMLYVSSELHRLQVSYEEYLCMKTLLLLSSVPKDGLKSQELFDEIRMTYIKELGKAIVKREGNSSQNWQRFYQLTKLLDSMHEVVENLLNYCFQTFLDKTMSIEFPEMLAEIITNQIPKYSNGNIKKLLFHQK

Take `O=c1cnc2cnc(Oc3cccc(Cl)c3)nc2n1Cc1ccc(F)cc1`: the Potency in [1] is > 11.4 µM (inactive); in test [3], 15.8 µM (active); in test [6], > 9.22 µM (inactive); in test [7], > 46 µM (inactive); in test [9], 7.94 µM (active). The results for the activity change, negative = inhibition in test [2], in test [4] and in [11] were -16% (inactive), -9.66% (inactive) and 3.63% (inactive), respectively. The activity, negative = inhibition in test [5] is -7.55% (inactive). The outcome in test [8], in test [14] and in test [15] was inactive. Besides, the Potency entry in [10], in test [12] and in test [13] was “inactive” in each case. Moreover, the max response in test [11] (setting [22]) is 17.8%; in test [11] (setting [23]), 21.6%.

As for `CN(C)c1ncc2nc(-c3cccs3)c(=O)n(CCC#N)c2n1`, the Potency in test [1] is > 11.4 µM (inactive); in [7], > 46 µM (inactive). Further, the figures for the activity change, negative = inhibition in test [2], in test [4] and in test [11] were 0.25% (inactive), -7.03% (inactive) and 5.59% (inactive), respectively. The activity, negative = inhibition in test [5] is 4.64% (inactive). Also, in test [8], the result was inactive. Further, the figures for the max response in test [11] (setting [22]) and in test [11] (setting [23]) were 20.3% and 26.4%, respectively. In addition, the Potency result in [16], in test [17], in test [18], in [19], in test [12] and in [13] was “inactive” in each case. Further, in [20], the Potency result was “inactive”.

On to `O=c1c(-c2ccccc2)nc2cnc(N3CCOCC3)nc2n1C1CC1`, for which the Potency in [1] was > 11.4 µM (inactive); in test [3], 3.16 µM (active); in test [6], > 9.22 µM (inactive); in [7], > 46 µM (inactive). For the same compound, the activity change, negative = inhibition was -9.27% (inactive) in [2], -1.33% (inactive) in test [4] and -1.42% (inactive) in test [11]. The activity, negative = inhibition in test [5] was -7.68% (inactive). The compound was classed as inactive in test [8]. Moreover, the Potency entry in test [21], in test [16], in test [17], in test [18], in test [19] and in test [12] was “inactive” throughout. Also, the max response was 1.76% in [11] (setting [22]) and -1.06% in test [11] (setting [23]).

As to `O=C(Nc1ccccc1)N1CCCC2(CCN(C(=O)c3cc(C(F)(F)F)cc(C(F)(F)F)c3)CC2)C1`, the Potency in test [1] was > 11.4 µM (inactive); in [3], 31.6 µM (active); in test [7], > 46 µM (inactive); in test [20], 44.1 µM (active). Besides, the activity change, negative = inhibition in test [2] is -28.2% (inactive); in [4], 19.5% (inactive); in test [11], -0.939% (inactive). Also, in [5], the activity, negative = inhibition is -14.9% (inactive). Moreover, the compound was classed as inactive in test [8], in test [14] and in [15]. Moreover, the Potency result in [10] and in [12] was “inactive” each time. Also, the values for the max response in [11] (setting [22]) and in test [11] (setting [23]) were 16.6% and 17.1%, respectively.
